Out of some 310,000 compounds screened, about 14,000 (4.5%) showed an effect of 50% or more. The effect is printed as a negative number. The sample holds strong results, similar compounds and a random draw of the others, so the mix is not that of the screen.
Molecular target: human ether-à-go-go-related gene (hERG) potassium channel (human, UniProt Q12809)
Test: primary screen, population patch clamp on CHO cells stably expressing hERG; higher = less effect of the substance
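Note: peak tail current of the secondary pulse compared with the same well before compound.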

Sequence of human ether-à-go-go-related gene (hERG) potassium channel (Q12809 whole entry, looked up): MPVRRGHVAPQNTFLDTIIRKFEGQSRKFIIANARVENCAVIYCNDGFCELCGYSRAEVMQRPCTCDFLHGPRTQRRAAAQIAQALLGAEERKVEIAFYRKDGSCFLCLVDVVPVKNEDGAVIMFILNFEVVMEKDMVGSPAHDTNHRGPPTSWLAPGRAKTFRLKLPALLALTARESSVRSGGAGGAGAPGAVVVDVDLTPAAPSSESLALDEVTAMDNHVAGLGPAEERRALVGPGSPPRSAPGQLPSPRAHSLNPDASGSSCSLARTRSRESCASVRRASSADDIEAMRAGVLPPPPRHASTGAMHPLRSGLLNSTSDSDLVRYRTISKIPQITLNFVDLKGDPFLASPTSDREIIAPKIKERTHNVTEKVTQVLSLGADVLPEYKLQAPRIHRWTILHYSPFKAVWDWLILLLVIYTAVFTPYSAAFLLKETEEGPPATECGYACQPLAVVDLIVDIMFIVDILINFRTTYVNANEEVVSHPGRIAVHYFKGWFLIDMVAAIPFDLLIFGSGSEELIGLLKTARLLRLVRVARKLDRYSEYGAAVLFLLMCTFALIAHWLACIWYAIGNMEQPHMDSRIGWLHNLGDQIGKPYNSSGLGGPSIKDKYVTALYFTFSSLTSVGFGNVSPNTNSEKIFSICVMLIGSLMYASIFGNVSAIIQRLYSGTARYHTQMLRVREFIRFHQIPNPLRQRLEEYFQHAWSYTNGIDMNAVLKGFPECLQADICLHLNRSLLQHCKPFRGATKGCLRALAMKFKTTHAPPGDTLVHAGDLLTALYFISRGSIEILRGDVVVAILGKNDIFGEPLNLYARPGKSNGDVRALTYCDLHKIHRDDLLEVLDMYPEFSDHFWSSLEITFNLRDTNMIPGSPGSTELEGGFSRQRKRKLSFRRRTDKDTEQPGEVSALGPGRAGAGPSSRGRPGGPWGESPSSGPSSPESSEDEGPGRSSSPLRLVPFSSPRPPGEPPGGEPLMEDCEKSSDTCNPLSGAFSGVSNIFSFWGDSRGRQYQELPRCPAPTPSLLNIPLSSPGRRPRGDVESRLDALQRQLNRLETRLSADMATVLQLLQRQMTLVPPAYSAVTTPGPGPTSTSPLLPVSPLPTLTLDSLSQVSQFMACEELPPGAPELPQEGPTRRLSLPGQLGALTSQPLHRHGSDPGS

Row | SMILES | hERG current change (%, negative = inhibition) at 10uM [%]
1 | Cc1cc(C(=O)N(Cc2nnc(-c3ccc(Cl)cc3)o2)C(C)C)c2ccccc2n1 | -58.5
2 | O=C(NC(=S)N1CCCCC1c1cccnc1)c1ccc(F)cc1 (stereo not shown) | 5.06
3 | Br.CCCN(CCC)C1CCc2cccc(O)c2C1 (stereo not shown) | -10.6
4 | CC(C)Cc1nnc(NC(=O)CCC(=O)N2CCC3(CC2)OCCO3)s1 | 12.3
5 | CCOc1ccc(NC(=O)CN(C)C(=O)CC2OC(=O)c3ccccc32)cc1OCC (stereo not shown) | 0.75
6 | COc1ccccc1OCCC(=O)OCC(=O)c1c(N)n(C)c(=O)n(C)c1=O | -10.3
7 | C=CCn1c(SCC(=O)Nc2cc(C)cc(C)c2)nnc1-c1cnccn1 | -29.6
8 | CSc1ccc(C2NC(=O)c3c(sc4c3CCN(C)C4)N2)cc1 (stereo not shown) | -60.6
9 | COc1cc(CN2CCC(n3nccc3NC(=O)c3ccc4c(c3)OCO4)CC2)ccc1O | -6.7
10 | C#CC[N+]1(CC#Cc2ccccc2)CCCC1.[I-] | -1.53
11 | CSc1ccc(CN2CCC(CO)(CCOc3ccccc3)CC2)cc1 | -78.4
12 | COCc1ccc(C(=O)N2CCCC(N3CCN(c4ccc(F)cc4)CC3)C2)o1 (stereo not shown) | -47.3
13 | O=C(NCCc1ccccc1)c1cccnc1 | 7.59
14 | COc1ccc(-n2c(=O)c(CCC(=O)N(C)Cc3ccccc3C)nc3ccccc32)cc1 | -50.4
15 | CCN1CCN(c2ccc([N+](=O)[O-])cc2C(=O)OC)CC1 | -63.7
16 | O=C(CN1CCN(c2ccccc2O)CC1)NC(c1ccccc1)c1ccccc1 | -22.7
17 | CC(CCN1CCC(n2nccc2NC(=O)c2ccccc2Cl)CC1)c1ccccc1 (stereo not shown) | -82.7
18 | COC(=O)c1ccccc1NC(=O)c1ccc(NS(C)(=O)=O)cc1 | -36.1
19 | COc1ccc(CNCCc2c(C)[nH]c3ccc(OC(F)(F)F)cc23)c(OC)c1.O=C(O)C(=O)O | -51
20 | COCCCNc1nc2c(c(=O)[nH]c(=O)n2C)n1CC(O)COc1ccccc1C (stereo not shown) | -7.62

Row | SMILES | hERG current change (%, negative = inhibition) at 10uM [%]
21 | COc1ccc(C(C(=O)NC2CCCC2)N(Cc2cccnc2)C(=O)Cc2cccs2)cc1OC (stereo not shown) | -1.66
22 | CCSc1nnc(NC(=O)COc2ccc(Cl)cc2)s1 | 24
23 | O=C(Nc1ccccc1C(=O)OCC(=O)N1CCc2ccccc2C1)c1ccco1 | -30.9
24 | Nc1c(C(=O)c2ccccc2)sc2nsc(SCCN3CCOCC3)c12 | 18.1
25 | O=C1CSC(c2ccccc2[N+](=O)[O-])N1CCc1ccccc1 (stereo not shown) | -41
26 | COc1cccc(C(=O)Nc2ccccc2F)c1 | 8.37
27 | O=C1c2cccc(Cl)c2C(=O)c2c1cccc2N1CCCC1 | -9.16
28 | COc1cccc(CNC(=O)C2CCN(S(=O)(=O)c3ccc(-n4cnnn4)cc3)CC2)c1 | -57.3
29 | CC(=O)Nc1ccc(OCCC[n+]2ccccc2)cc1.[Cl-] | 40.4
30 | O=C(O)/C(=C\c1c(C(=O)O)[nH]c2cc(Cl)cc(Cl)c12)c1ccccc1 | 13.3
31 | O=C(NC(=S)NC1CCS(=O)(=O)C1)c1ccccc1 (stereo not shown) | 14.6
32 | CCOC(=O)CSc1ccc2nnc(-c3cccnc3)n2n1 | -31
33 | CCOc1cc(CNc2ncc(-c3ccc(OC)cc3)n2C)ccc1O.O=C(O)C(=O)O | -48.3
34 | O=C(CN1CCCCCC1)Nc1ccc(F)c(F)c1.O=C(O)C(=O)O | -22.4
35 | CCn1cc(CN2CCN(Cc3cccc(OC)c3)C(CCO)C2)c(C)n1 (stereo not shown) | -14.4
36 | Cc1ccc(OCC(=O)c2ccc3c(c2)CCCC3)cc1C | 4.7
37 | Cc1cccc(CCN(Cc2cc3cccc(C)c3[nH]c2=O)C(=O)N2CCOCC2)c1 | -29.4
38 | COc1ccc(C(=O)C2CCCN(S(=O)(=O)N(C)C)C2)c(C)c1 (stereo not shown) | 0.683
39 | Cc1ccc(S(=O)(=O)NCCSCc2ccco2)cc1 | -4.42
40 | O=C(COC(=O)C1(c2ccc(F)cc2)CCCC1)NC1CC1 | 0.676

Row | SMILES | hERG current change (%, negative = inhibition) at 10uM [%]
41 | CC(Oc1ccc(Cl)cc1Cl)C(=O)NCCC1=CCCCC1 (stereo not shown) | 4.46
42 | Cc1cccc(OCC(=O)N(Cc2ccc(C)o2)C2CCS(=O)(=O)C2)c1 (stereo not shown) | -42.6
43 | O=C(CCC(=O)N1CCOc2ccccc21)NCCCN1CCCCC1 | 7
44 | Cc1nc2cc(NC(=O)COc3ccccc3C#N)ccc2n1-c1ccccc1 | -4.85
45 | COc1ccc([C@@H]2C[C@H]3CN(c4ccccc4)C(=O)[C@]34CCCN24)c(OC)c1OC | -78.3
46 | O=C(NCC(c1ccco1)N1CCCCC1)c1cccc(S(=O)(=O)Nc2ccccc2Cl)c1 (stereo not shown) | -2.33
47 | CCOC(=O)Nc1ccc2c(c1)OCO2 | 26.2
48 | Cn1cccc1CC(=O)N/N=C/c1ccc([N+](=O)[O-])cc1 | -1.88
49 | O=C(c1ccc(Oc2cc(Cl)cc(Cl)c2)o1)N1CCCCC1 | -7.03
50 | COc1cc2c(cc1OC)CN(C(=O)c1cccc(S(=O)(=O)N(C)C)c1)CC2 | 6.05
51 | CCOc1c2ccc(C(=O)NCc3ccco3)cc2nn1CCOC | -0.63
52 | Cc1cc(N2CCN(C)CC2)nc2ccc(NC(=S)NCCN3CCc4ccccc4C3)cc12 | -23.7
53 | COc1ccc2sc(N(CCCN(C)C)C(=O)c3ccc(C(=O)c4ccccc4)cc3)nc2c1.Cl | -77.3
54 | O=[N+]([O-])c1ccc(C2=Nn3cnnc3SC2)cc1 | -62.2
55 | CCn1c(C(=O)N2CCC(C(=O)NCc3cccs3)CC2)cc2sccc21 | -63
56 | O=C(/C=C/c1cccc([N+](=O)[O-])c1)NCCc1ccc(F)cc1 | -21.8
57 | COc1ccc(C2C(C(=O)OCC(=O)Nc3ccc(C)cc3)CCC(=O)N2c2ccc(OC)cc2)cc1 (stereo not shown) | -62.4
58 | COc1cc(OC)c2ccc(=O)oc2c1C(CCN1CCCCC1)c1ccc(N(C)C)cc1 (stereo not shown) | -16

— paper PMC4336329 (PLoS ONE, 2015)
